Measurements taken from PubChem BioAssay (NCATS).
Results filed as inconclusive are left out. Calls of active or inactive are those of the source. Calls follow the shape of the dose curve; as a rule, active = well fitted curve in the direction sought with a large enough effect; inconclusive = small, poorly fitted or top-dose-only effect, or another doubt; inactive = no such curve, though single readings can be large; an effect the other way counts as inactive or inconclusive.

Key:
[1] = qHTS of pediatric cancer cell lines to identify multiple opportunities for drug repurposing: Confirmatory screen for NB1643 cells (AID 1347109); also: nearly all actives have a fitted effect of over 45% in size
Outline: (§1)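 Cells (500-1,000/well) rested 5 h, then received compounds for 48 h; metabolically active cells were measured by CellTiter-Glo luminescence. Final concentrations spanned up to 46 µM (MIPE, 11-point) or 0.59 nM-46 µM (NPC, 8-point) in primary screens, 11-point in follow-ups.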

[2] = qHTS of pediatric cancer cell lines to identify multiple opportunities for drug repurposing: Confirmatory screen for A673 cells (AID 1347110);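 also: cells exposed to compound for 48 h before the viability read; nearly all actives have a fitted effect of over 65% in size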
Outline: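 Concentration-response curves came straight from titrations: 11 points (0.78 nM to 46 µM) for MIPE and several concentrations (0.59 nM to 46 µM) for NPC in primary, 11 points in follow-up. Readout: ATP luminescence at 48 h.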

[3] = qHTS of pediatric cancer cell lines to identify multiple opportunities for drug repurposing: Confirmatory screen for SK-N-MC cells (AID 1347111);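 also: cells exposed to compound for 48 h before the readout; nearly all actives have a fitted effect of over 70% in size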
Outline: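 Seed 500-1,000 cells/well; rest 5 h at 37 degrees C. Pin-transfer compounds, 11-point titration. Incubate 48 h. Add CellTiter-Glo, 15 min RT, read luminescence.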

[4] = qHTS of pediatric cancer cell lines to identify multiple opportunities for drug repurposing: Confirmatory screen for BT-12 cells (AID 1347112);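 also: viability read after 48 h of compound exposure; nearly all actives have a fitted effect of over 55% in size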
Outline: as §1

[5] = qHTS of pediatric cancer cell lines to identify multiple opportunities for drug repurposing: Confirmatory screen for LAN-5 cells (AID 1347113); also: nearly all actives have a fitted effect of over 65% in size
Outline: as §1

[6] = qHTS of pediatric cancer cell lines to identify multiple opportunities for drug repurposing: Confirmatory screen for DAOY cells (AID 1347114); also: nearly all actives have a fitted effect of over 65% in size
Outline: (§2)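 Viability measured as metabolically active cells via CellTiter-Glo luminescence following 48 hours of compound exposure, 11-point dilutions in confirmatory testing. 500-1,000 cells/well plated 5 hours before dosing; controls were DMSO and 2.3 µM bortezomib.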

[7] = qHTS of pediatric cancer cell lines to identify multiple opportunities for drug repurposing: Confirmatory screen for NB-EBc1 cells (AID 1347115);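 also: cells exposed to compound for 48 h before the viability read; nearly all actives have a fitted effect of over 45% in size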
Outline: as §1

[8] = qHTS of pediatric cancer cell lines to identify multiple opportunities for drug repurposing: Confirmatory screen for TC32 cells (AID 1347118);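 also: cells exposed to compound for 48 h before the read; nearly all actives have a fitted effect of over 65% in size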
Outline: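 Measured quantity: luminescence from CellTiter-Glo, reflecting metabolically active TC32 cells following 48 h of compound. Curves came straight from multi-point titrations, with 8 or 11 points in primary and 11 in confirmatory screening.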

[9] = qHTS of pediatric cancer cell lines to identify multiple opportunities for drug repurposing: Confirmatory screen for SJ-GBM2 cells (AID 1347116); also: nearly all actives have a fitted effect of over 60% in size
Outline: as §2

[10] = qHTS of pediatric cancer cell lines to identify multiple opportunities for drug repurposing: Confirmatory screen for BT-37 cells (AID 1347117); also: nearly all actives have a fitted effect of over 55% in size
Outline: as §1
Potency is read from the fitted curve at half-maximal effect.

| SMILES | Potency [1] | Potency [2] | Potency [3] | Potency [4] | Potency [5] | Potency [6] | Potency [7] | Potency [8] | Potency [9] | Potency [10] | outcome [9] |
| --- | --- | --- | --- | --- | --- | --- | --- | --- | --- | --- | --- |
| CN(C)CC[C@H](CSc1ccccc1)Nc1ccc(S(=O)(=O)NC(=O)c2ccc(N3CCN(Cc4ccccc4-c4ccc(Cl)cc4)CC3)cc2)cc1[N+](=O)[O-] | 414 nM (active) | 14700 nM (active) | 3690 nM (active) | inactive | 414 nM (active) | 16500 nM (active) | 8270 nM (active) | 20800 nM (active) |  |  |  |
| C[C@@H]1O[C@@H](O[C@H]2CC[C@@]3(C)[C@H](CC[C@@H]4[C@H]3C[C@@H](O)[C@]3(C)[C@@H](C5=CC(=O)OC5)CC[C@]43O)C2)C[C@H](O)[C@@H]1O[C@H]1C[C@H](O)[C@H](O[C@H]2C[C@H](O)[C@@H](O)[C@@H](C)O2)[C@H](C)O1 (stereo in doubt) | 339 nM (active) | 427 nM (active) | 269 nM (active) | 170 nM (active) | 302 nM (active) |  |  | 170 nM (active) | 302 nM (active) | 95.5 nM (active) |  |
| Cc1cnc(-c2cc(N3CCN(C(=O)CCS(C)(=O)=O)CC3)ncc2Cl)c(C)c1 | inactive | inactive | inactive | inactive | inactive | inactive | inactive | inactive |  | 29300 nM (active) |  |
| CC1(C)OC2CC3C4CC(F)C5=CC(=O)C=CC5(C)C4C(O)CC3(C)[C@]2(C(=O)CO)O1 (stereo not given in full) | inactive | inactive | inactive | inactive | inactive | inactive | inactive | inactive | inactive | inactive |  |
| Cc1ccc(C(=O)N(CCCN)[C@@H](c2oc3cc(Cl)ccc3c(=O)c2Cc2ccccc2)C(C)C)cc1 | 6570 nM (active) | 1.9 nM (active) | 5.9 nM (active) | 10.4 nM (active) | 14700 nM (active) | 5.2 nM (active) | 8270 nM (active) | 10.4 nM (active) |  | 11.7 nM (active) |  |
| CSc1cccc(Nc2ncc3cc(-c4c(Cl)cccc4Cl)c(=O)n(C)c3n2)c1 | 2930 nM (active) | 2080 nM (active) | 2610 nM (active) |  |  | 1170 nM (active) | 2080 nM (active) | 2930 nM (active) |  | 4140 nM (active) |  |
| CC1(C)CC(=O)c2c(C(F)(F)F)nn(-c3ccc(C(N)=O)c(NC4CCC(O)CC4)c3)c2C1 (stereo not given) | 165 nM (active) | 147 nM (active) | 165 nM (active) | inactive | 185 nM (active) | inactive | 261 nM (active) | 165 nM (active) |  | 104 nM (active) |  |
| CC1C(=O)OC2C(O)C34C5CC(C(C)(C)C)C36C(OC(=O)C6O)OC4(C(=O)O5)C12O (stereo not given) | inactive | 18500 nM (active) | inactive | inactive | inactive | inactive | inactive | inactive | inactive | inactive |  |
| CCNC(=O)c1noc(-c2cc(C(C)C)c(O)cc2O)c1-c1ccc(CN2CCOCC2)cc1 | 73.7 nM (active) | 52.2 nM (active) | 82.7 nM (active) |  | 52.2 nM (active) |  | 293 nM (active) | 82.7 nM (active) | 208 nM (active) | 82.7 nM (active) |  |
| Cc1ccc(S(=O)(=O)Nc2nc3ccccc3nc2Nc2ccc3nsnc3c2)cc1 | 9100 nM (active) | inactive | 256 nM (active) | inactive |  |  | inactive | 229 nM (active) |  | 1290 nM (active) |  |
| COC(=O)[C@H](c1ccccc1Cl)N1CCc2sccc2C1 | inactive | inactive | inactive | inactive | inactive | inactive | inactive | inactive | inactive | inactive |  |
| CC(C)(C)c1[nH]cnc1C=c1[nH]c(=O)c(=Cc2ccccc2)[nH]c1=O | 11.4 nM (active) | 32 nM (active) | 10.1 nM (active) | 202 nM (active) | 11.4 nM (active) | 18 nM (active) | 18 nM (active) | 10.1 nM (active) |  | 14.3 nM (active) | inactive [at 0.556 µM] |
| CN[C@@H]1CN(c2ccc3c(=O)c(C(=O)O)cn(-c4nccs4)c3n2)C[C@@H]1OC | 1820 nM (active) | 1290 nM (active) | 1440 nM (active) | 9100 nM (active) | 1820 nM (active) | 11500 nM (active) | 811 nM (active) | 1150 nM (active) | 10200 nM (active) | 2570 nM (active) |  |
| CCC(=O)N1CCN(c2ccc(-n3c(=O)ccc4cnc5ccc(-c6cnc7ccccc7c6)cc5c43)cc2C(F)(F)F)CC1 | inactive | inactive | 9270 nM (active) | inactive | inactive | inactive | inactive | 8270 nM (active) |  |  |  |
| C[C@@H]1[C@H](O)[C@@H](C)C=CC=CC=CC=CC=CC=CC=C[C@H](O[C@@H]2O[C@H](C)[C@H](O)[C@H](N)[C@@H]2O)C[C@@H]2O[C@](O)(C[C@@H](O)C[C@@H](O)[C@H](O)CC[C@@H](O)C[C@@H](O)CC(=O)O[C@H]1C)C[C@H](O)[C@@H]2C(=O)O | inactive | inactive | 10400 nM (active) | inactive | inactive | inactive | inactive | 11700 nM (active) |  | inactive |  |
| C=CC(=O)Nc1cccc(Sc2nc(Nc3ccc(N4CCN(C)CC4)cc3)ncc2Cl)c1 | 8270 nM (active) | 4140 nM (active) | 1040 nM (active) | 23300 nM (active) | 9270 nM (active) | 23300 nM (active) | 18500 nM (active) | 737 nM (active) | 14700 nM (active) | 13100 nM (active) |  |
| CC(=O)N1CCN(c2ccc(OCc3nn(C)c(C)c3-c3cccc4c(CCCOc5cc(C)c(Cl)c(C)c5)c(C(=O)O)n(Cc5cccnc5)c34)cc2)CC1 | inactive | 18500 nM (active) |  | inactive | inactive | inactive |  |  |  |  |  |
| C=C1[C@H](n2cnc3c(=O)[nH]c(N)nc32)C[C@H](O)[C@H]1CO | inactive | inactive | 7370 nM (active) | inactive | inactive | inactive | inactive | 8270 nM (active) |  | inactive |  |
| CC[C@]1(O)C[C@H]2CN(CCC3=c4ccccc4=N[C]3[C@@](C(=O)OC)(c3cc4c(cc3OC)N(C)[C@H]3[C@@](O)(C(N)=O)[C@H](O)[C@]5(CC)C=CCN6CC[C@]43[C@@H]65)C2)C1 | 104 nM (active) | 58.5 nM (active) | 117 nM (active) | 147 nM (active) | 147 nM (active) | 261 nM (active) |  | 104 nM (active) |  | 73.7 nM (active) |  |
| COc1ccc(-c2ccc3ncc4c(c3c2)n(-c2ccc(N3CCNCC3)c(C(F)(F)F)c2)c(=O)n4C)cn1 | 1040 nM (active) | 131 nM (active) | 82.7 nM (active) | 7370 nM (active) |  | 2330 nM (active) | 928 nM (active) | 32.9 nM (active) | 465 nM (active) | 208 nM (active) |  |
| COc1cc([C@@H]2c3cc4c(cc3[C@@H](O[C@@H]3O[C@@H]5CO[C@@H](C)O[C@@H]5[C@H](O)[C@@H]3O)[C@H]3COC(=O)[C@H]23)OCO4)cc(OC)c1O | 1470 nM (active) | 4650 nM (active) | 1040 nM (active) |  | 1470 nM (active) |  | 1470 nM (active) | 657 nM (active) | 9270 nM (active) | 737 nM (active) |  |
| Nc1ccc(-c2ccc3ncc4ccc(=O)n(-c5cccc(C(F)(F)F)c5)c4c3c2)cn1 | 369 nM (active) | 185 nM (active) | 131 nM (active) |  | 165 nM (active) | 3690 nM (active) | 293 nM (active) | 73.7 nM (active) | 233 nM (active) | 117 nM (active) |  |
